Among all 5,500 compounds or so, about 2,000 (36%) were called active. Inconclusive results (about 18%) are left out. No stated cut-off is given here; in the data, active means normalized growth mostly below about 0.91 (no sharp cut-off); inconclusive means no clear call, values can overlap the other calls; inactive means mostly above about 0.92. This is one part of the list.
Test: chemical genetic growth profiling, strain panel (AID 1159580);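 further: tested at 20 µM; growth read once vehicle control cultures reached saturation at 30 °C; 1 = growth at the plate median or of vehicle wells; lower values mean less growth of the strain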
Conditions: S. cerevisiae deletion strains, growth OD
[1] = locus YAR019C, strain CDC15, hits give low values
[2] = locus YBL105C, strain PKC1, hits give low values
[3] = locus YBR135W, strain CKS1, hits give low values
[4] = locus YBR136W, strain MEC1, hits give low values
[5] = locus YBR160W, strain CDC28, hits give low values
[6] = locus YDL017W, strain CDC7, hits give low values
[7] = locus YDL028C, strain MPS1, hits give low values
[8] = locus YDL101C, strain DUN1, hits give low values
[9] = locus YDL108W, strain KIN28, hits give low values
[10] = locus YDL132W, strain cdc53, hits give low values
[11] = locus YDL214C, strain PRR2, hits give low values
[12] = locus YDR052C, strain DBF4, hits give low values
[13] = locus YDR226W, strain ADK1, hits give low values
[14] = locus YDR477W, strain SNF1, hits give low values
[15] = locus YER123W, strain YCK3, hits give low values
[16] = locus YER133W, strain GLC7, hits give low values
[17] = locus YFL009W, strain cdc4, hits give low values
[18] = locus YFL029C, strain CAK1, hits give low values
[19] = locus YFR003C, strain YPI1, hits give low values
[20] = locus YFR019W, strain FAB1, hits give low values
[21] = locus YFR028C, strain CDC14, hits give low values
[22] = locus YGR040W, strain KSS1, hits give low values
[23] = locus YGR052W, strain FMP48, hits give low values
[24] = locus YGR092W, strain DBF2, hits give low values
[25] = locus YHR030C, strain SLT2, hits give low values
[26] = locus YHR079C, strain IRE1, hits give low values
[27] = locus YHR082C, strain KSP1, hits give low values
[28] = locus YHR205W, strain SCH9, hits give low values
[29] = locus YIL147C, strain SLN1, hits give low values
[30] = locus YJL095W, strain BCK1, hits give low values
[31] = locus YJL128C, strain PBS2, hits give low values
[32] = locus YJL157C, strain FAR1, hits give low values
[33] = locus YJR016C, strain ILV3, hits give low values
[34] = locus YJR066W, strain TOR1 (second series), hits give low values
[35] = locus YJR066W, strain TOR1, hits give low values
[36] = locus YKL048C, strain ELM1, hits give low values
[37] = locus YKL067W, strain YNK1, hits give low values
[38] = locus YKL101W, strain HSL1, hits give low values
[39] = locus YKL193C, strain SDS22, hits give low values
[40] = locus YKL203C, strain TOR2, hits give low values
[41] = locus YLR113W, strain HOG1, hits give low values
[42] = locus YLR133W, strain CKI1, hits give low values
[43] = locus YLR403W, strain SFP1, hits give low values
[44] = locus YML070W, strain DAK1, hits give low values
[45] = locus YMR001C, strain CDC5, hits give low values
[46] = locus YMR205C, strain PFK2 (second series), hits give low values
[47] = locus YMR277W, strain FCP1, hits give low values
[48] = locus YNL006W, strain LST8, hits give low values
[49] = locus YNL020C, strain ARK1, hits give low values
[50] = locus YNL161W, strain CBK1, hits give low values
[51] = locus YNL183C, strain NPR1, hits give low values
[52] = locus YNL207W, strain RIO2, hits give low values
[53] = locus YNL222W, strain SSU72, hits give low values
[54] = locus YNL307C, strain MCK1 (second series), hits give low values
[55] = locus YOL078W, strain AVO1, hits give low values
[56] = locus YOL136C, strain PFK27, hits give low values
[57] = locus YOR061W, strain CKA2, hits give low values
[58] = locus YOR119C, strain RIO1, hits give low values
[59] = locus YOR231W, strain MKK1, hits give low values
[60] = locus YOR329C, strain SCD5, hits give low values
[61] = locus YPL031C, strain PHO85, hits give low values
[62] = locus YPL153C, strain RAD53, hits give low values
[63] = locus YPL204W, strain HRR25, hits give low values
[64] = locus YPL209C, strain IPL1, hits give low values
[65] = locus YPL256C, strain CLN2, hits give low values
[66] = locus YPR025C, strain CCL1, hits give low values
[67] = locus YPR106W, strain ISR1, hits give low values
[68] = locus YPR111W, strain DBF20, hits give low values
[69] = strain NNK1, hits give low values
[70] = strain TSCII, hits give low values

Measured: normalized growth

CC(=O)c1ccc(Cl)c(N=Cc2cc(Cl)cc(Cl)c2O)c1
active: [11] 0.303 | [14] 0.289 | [15] 0.151 | [16] 0.354 | [20] 0.222 | [22] 0.339 | [23] 0.253 | [24] 0.139 | [25] 0.159 | [26] 0.148 | [27] 0.227 | [28] 0.199 | [30] 0.139 | [32] 0.23 | [34] 0.341 | [35] 0.175 | [36] 0.441 | [37] 0.227 | [38] 0.308 | [40] 0.399 | [41] 0.192 | [42] 0.274 | [43] 0.186 | [44] 0.184 | [46] 0.304 | [49] 0.247 | [51] 0.246 | [54] 0.209 | [56] 0.197 | [57] 0.198 | [58] 0.32 | [59] 0.123 | [61] 0.269 | [62] 0.197 | [63] 0.247 | [65] 0.197
inactive: [1] 0.94 | [2] 0.948 | [3] 0.953 | [4] 0.941 | [5] 0.937 | [6] 0.944 | [7] 0.91 | [8] 0.932 | [9] 0.935 | [10] 0.958 | [12] 0.963 | [13] 0.948 | [17] 0.928 | [18] 0.934 | [19] 0.933 | [21] 0.939 | [29] 0.926 | [31] 0.9 | [33] 0.967 | [39] 0.941 | [45] 0.936 | [47] 0.92 | [48] 0.947 | [50] 0.955 | [52] 0.947 | [53] 0.923 | [55] 0.926 | [60] 0.953 | [64] 0.95 | [66] 0.959 | [67] 0.952 | [68] 0.931 | [69] 0.948 | [70] 0.905

CCOC(=O)c1ccc(Cl)c(N=Cc2cc(Cl)cc(Cl)c2O)c1
active: [11] 0.544 | [14] 0.533 | [15] 0.319 | [16] 0.567 | [20] 0.472 | [22] 0.591 | [23] 0.511 | [24] 0.197 | [25] 0.238 | [26] 0.238 | [27] 0.501 | [28] 0.468 | [30] 0.298 | [32] 0.401 | [35] 0.37 | [36] 0.636 | [37] 0.527 | [38] 0.608 | [40] 0.594 | [41] 0.377 | [42] 0.432 | [43] 0.364 | [44] 0.389 | [46] 0.507 | [49] 0.404 | [51] 0.413 | [54] 0.381 | [56] 0.322 | [57] 0.326 | [58] 0.569 | [59] 0.301 | [61] 0.528 | [62] 0.421 | [63] 0.421 | [65] 0.317
inactive: [1] 0.955 | [2] 0.967 | [3] 0.943 | [4] 0.956 | [5] 0.948 | [6] 0.95 | [7] 0.946 | [8] 0.974 | [9] 0.953 | [10] 0.951 | [12] 0.959 | locus YDR054C, strain cdc34, hits give low values 0.957 | [13] 0.969 | [17] 0.949 | [18] 0.951 | [19] 0.946 | [21] 0.969 | [29] 0.946 | [31] 0.964 | [33] 0.956 | [34] 0.622 | [39] 0.95 | [45] 0.955 | [47] 0.954 | [48] 0.951 | [50] 0.951 | [52] 0.956 | [53] 0.951 | [55] 0.956 | [60] 0.958 | [64] 0.954 | [66] 0.947 | [67] 0.961 | [68] 0.958 | [69] 0.957 | [70] 0.957

Reference: PubChem BioAssay AID1159580 (chemical genetic matrix, 2015)
